Where “and” joins values, the source holds several entries; their conditions need not be identical. Identical values can stand only once. Hit rate of the full screen: of about 5,500 compounds, about 2,000 (36%) were called active. Inconclusive results (about 18%) are left out. No stated cut-off is given here; in the data, active means normalized growth mostly below about 0.91 (no sharp cut-off); inconclusive means no clear call, values can overlap the other calls; inactive means mostly above about 0.92. The list shows a part of the results.
Assay: chemical genetic growth profiling, strain panel (AID 1159580);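 further: tested at 20 µM; growth read once vehicle control cultures reached saturation at 30 °C; 1 = growth at the plate median or of vehicle wells; lower values mean less growth of the strain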
Conditions: S. cerevisiae deletion strains, growth OD

Measured: normalized growth

CCCC(=O)Nc1ncnc2c1ncn2C1O[C@@H]2COP(=O)(O)O[C@H]2[C@H]1OC(=O)CCC (stereo not given in full)
inactive: locus YAL013W, strain DEP1, hits give low values 1 | locus YAL021C, strain ccr4, hits give low values 0.981 | locus YAL026C, strain drs2, hits give low values 0.986 | locus YAL030W, strain snc1, hits give low values 0.994 | locus YBL061C, strain skt5, hits give low values 0.97 | locus YBR009C, strain hhf1, hits give low values 0.962 | locus YBR021W, strain FUR4, hits give low values 0.999 | locus YBR023C, strain chs3, hits give low values 0.974 | locus YBR171W, strain sec66, hits give low values 0.971 | locus YBR229C, strain ROT2, hits give low values 1.01 | locus YBR231C, strain swc5, hits give low values 0.995 | locus YBR279W, strain paf1, hits give low values 0.981 | locus YCL011C, strain gbp2, hits give low values 0.958 | locus YCL016C, strain dcc1, hits give low values 0.952 | locus YCL029C, strain bik1, hits give low values 1.02 | locus YCL061C, strain MRC1, hits give low values 0.977 | locus YCL069W, strain vba3, hits give low values 0.974 | locus YCR088W, strain abp1, hits give low values 0.984 | locus YDL005C, strain med2, hits give low values 0.982 | locus YDL035C, strain GPR1, hits give low values 1.02 | locus YDL040C, strain nat1, hits give low values 0.987 | locus YDL074C, strain BRE1, hits give low values 1 | locus YDL101C, strain DUN1, hits give low values 1.01 | locus YDL134C, strain PPH21, hits give low values 1.01 | locus YDL185W, strain tfp1, hits give low values 1.02 | locus YDL192W, strain arf1, hits give low values 1.01 | locus YDR001C, strain nth1, hits give low values 0.986 | locus YDR069C, strain doa4, hits give low values 0.999 | locus YDR101C, strain arx1, hits give low values 1.02 | locus YDR137W, strain rgp1, hits give low values 0.973 | locus YDR150W, strain NUM1, hits give low values 1 | locus YDR159W, strain sac3, hits give low values 1.01 | locus YDR162C, strain NBP2, hits give low values 1.01 | locus YDR195W, strain ref2 1 | locus YDR297W, strain sur2, hits give low values 0.985 | locus YDR318W, strain mcm21, hits give low values 1.02 | locus YDR334W, strain swr1, hits give low values 0.975 | locus YDR335W, strain msn5, hits give low values 0.988 | locus YDR388W, hits give low values 1.02 | locus YDR392W, strain spt3, hits give low values 0.869 | locus YDR502C, strain sam2, hits give low values 1.01 | locus YEL003W, strain gim4, hits give low values 0.995 | locus YEL037C, strain rad23, hits give low values 0.984 | locus YEL061C, strain CIN8 (second series), hits give low values 0.985 | locus YEL061C, strain CIN8, hits give low values 1.01 | locus YER015W, strain faa2, hits give low values 0.98 | locus YER016W, strain bim1, hits give low values 0.975 | locus YER110C, hits give low values 1.03 | locus YER111C, strain swi4, hits give low values 0.973 | locus YER155C, strain BEM2 (second series), hits give low values 1.01 | locus YER155C, strain BEM2, hits give low values 0.996 | locus YER167W, strain BCK2, hits give low values 1.01 | locus YFR010W, strain ubp6, hits give low values 0.988 | locus YGL078C, strain dbp3, hits give low values 1.02 | locus YGL086W, strain mad1, hits give low values 1 | locus YGL167C, strain pmr1, hits give low values 0.981 | locus YGL173C, strain kem1, hits give low values 0.979 | locus YGL227W, strain vid30, hits give low values 0.978 | locus YGL240W, strain doc1, hits give low values 1.02 | locus YGL248W, strain PDE1, hits give low values 1.01 | locus YGL253W, strain hxk2, hits give low values 0.996 | locus YGR135W, strain pre9, hits give low values 1.03 | locus YGR229C, strain SMI1, hits give low values 1.01 | locus YGR252W, strain gcn5, hits give low values 1.04 | locus YHR013C, strain ard1, hits give low values 0.973 | locus YHR027C, strain rpn1, hits give low values 0.979 | locus YHR030C, strain SLT2, hits give low values 1 and 1.02 | locus YHR079C, strain IRE1 (second series), hits give low values 1.02 | locus YHR079C, strain IRE1, hits give low values 1.03 | locus YHR094C, strain hxt1, hits give low values 1.02 | locus YHR129C, strain ARP1, hits give low values 1 | locus YHR142W, strain chs7, hits give low values 0.944 | locus YHR200W, strain rpn10, hits give low values 1.02 | locus YIL066C, strain RNR3, hits give low values 1.02 | locus YIL073C, strain SPO22, hits give low values 1.06 | locus YIL125W, strain kgd1, hits give low values 1.02 | locus YIR030C, strain dcg1, hits give low values 1.02 | locus YJL092W, strain hpr5, hits give low values 0.985 | locus YJL095W, strain BCK1 (second series), hits give low values 0.979 | locus YJL095W, strain BCK1, hits give low values 1 and 1.03 | locus YJL115W, strain asf1, hits give low values 0.985 | locus YJL129C, strain trk1, hits give low values 0.949 | locus YJL134W, strain LCB3, hits give low values 1.01 | locus YJL154C, strain vps35, hits give low values 0.97 | locus YJL164C, strain tpk1, hits give low values 0.968 | locus YJL166W, strain qcr8, hits give low values 1.01 | locus YJL168C, strain set2, hits give low values 1.03 | locus YJL187C, strain SWE1 (second series), hits give low values 1 | locus YJL187C, strain SWE1, hits give low values 0.992 | locus YJR043C, strain POL32, hits give low values 1.01

Source: PubChem BioAssay AID1159580 (chemical genetic matrix, 2015)
